Where “and” joins values, the source holds several entries; their conditions need not be identical. Equal entries are not always repeated. Records with an inconclusive call do not appear. Where a call stands in place of a potency, no number is given. The source holds several records for some structures; these can differ, active in one and inactive in another. Calls of active or inactive are those of the source. Unless noted, calls follow the shape of the dose curve; as a rule, active = well fitted inhibition curve with a large enough effect in the repeat runs; inconclusive = weak or mixed curves; inactive = no such curve, though single readings can be large or run the other way.

Cytochrome P450 2D6 (Homo sapiens), sequence (P10635 whole entry, looked up): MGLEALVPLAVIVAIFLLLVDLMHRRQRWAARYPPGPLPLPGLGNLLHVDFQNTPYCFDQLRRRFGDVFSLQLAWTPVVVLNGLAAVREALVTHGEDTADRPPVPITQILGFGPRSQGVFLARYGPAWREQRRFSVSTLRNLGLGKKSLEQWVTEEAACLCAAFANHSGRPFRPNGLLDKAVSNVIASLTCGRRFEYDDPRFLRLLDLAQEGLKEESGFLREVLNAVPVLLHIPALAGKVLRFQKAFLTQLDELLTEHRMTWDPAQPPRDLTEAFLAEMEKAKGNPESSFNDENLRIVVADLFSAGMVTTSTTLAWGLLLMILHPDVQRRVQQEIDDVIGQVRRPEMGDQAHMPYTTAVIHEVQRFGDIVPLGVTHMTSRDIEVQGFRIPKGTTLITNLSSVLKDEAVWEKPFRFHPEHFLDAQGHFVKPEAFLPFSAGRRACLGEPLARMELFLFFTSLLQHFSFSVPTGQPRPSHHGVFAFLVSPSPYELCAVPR
Acetylcholinesterase (Homo sapiens), sequence (P22303 whole entry, looked up): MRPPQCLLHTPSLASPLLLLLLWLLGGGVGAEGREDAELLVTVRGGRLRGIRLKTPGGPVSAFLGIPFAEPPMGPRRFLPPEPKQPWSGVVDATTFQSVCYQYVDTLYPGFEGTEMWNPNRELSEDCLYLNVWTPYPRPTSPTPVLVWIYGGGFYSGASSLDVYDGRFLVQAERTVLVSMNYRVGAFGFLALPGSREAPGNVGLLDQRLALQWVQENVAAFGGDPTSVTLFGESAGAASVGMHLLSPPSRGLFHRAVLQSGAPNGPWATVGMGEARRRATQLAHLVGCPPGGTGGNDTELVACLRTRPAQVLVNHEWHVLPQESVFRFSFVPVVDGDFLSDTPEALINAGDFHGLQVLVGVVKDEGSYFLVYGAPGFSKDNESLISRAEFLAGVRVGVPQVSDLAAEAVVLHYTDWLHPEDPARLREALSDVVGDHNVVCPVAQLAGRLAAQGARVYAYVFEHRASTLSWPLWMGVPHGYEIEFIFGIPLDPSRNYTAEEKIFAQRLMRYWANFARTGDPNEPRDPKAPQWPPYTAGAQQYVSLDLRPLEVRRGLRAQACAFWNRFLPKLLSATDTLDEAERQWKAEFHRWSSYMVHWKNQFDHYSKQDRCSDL

One test deals with Acetylcholinesterase (Homo sapiens) (UniProt P22303). Kind of test: Acetylcholinesterase (AChE) small molecule antagonists: enzyme-based qHTS assay with human liver microsomes (AID 1347399; calls by dose curve; also: nearly all actives have a fitted effect of over 60% in size). The settings on record: Potency: qHTS inhibition; outcome: qHTS inhibition; series mostly up to 115 µM. Put shortly:
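Recombinant human AChE (50 mU/mL in the enzyme mix) and human liver microsomes (0.25 mg/mL final) were preincubated with compound and NADPH (0.25 mg/mL final) for 30 min at 37 C. Acetylthiocholine/DTNB was then added; thiocholine was read colorimetrically after 10 min at room temperature.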
On the technique in general: Quantitative high-throughput screening tests each substance at several concentrations.
For the compound `CCCCCBr`, the Potency result was “inactive”.

Consider `O=C(O)C(F)(F)C(F)(F)C(F)(F)C(F)(F)C(F)(F)C(F)(F)C(F)(F)C(F)(F)F`, for which the Potency entry was “inactive”.

Consider `O=C(O)COc1cc(Cl)c(Cl)cc1Cl`, for which the Potency entry was “inactive”.

As to `O=S(=O)(c1ccccc1)c1ccccc1`, the Potency entry is “inactive”.

`O=C(O)c1ccc(=O)[nH]c1`: the Potency entry was “inactive”.

With `CCOP(=S)(OCC)SCSc1cc(Cl)ccc1Cl`, the Potency entry is “inactive”.

For `CCCCC(CC)CO[N+](=O)[O-]` (configuration not stated), the Potency result was “inactive”.

In the case of `COc1cc(C[C@@H](C)N)c(OC)cc1Br`, the Potency entry is “inactive”.

Regarding `O=C1NC(=O)C(=O)C(=O)N1`, the Potency result is “inactive”.

Take `CC(C)C1(C)N=C(c2ncccc2C(=O)O)NC1=O` (configuration not stated): the Potency entry is “inactive”.

Consider `O=CC=O`, for which the Potency entry was “inactive”.

Regarding `CN1CC[C@]23c4c5ccc(O)c4O[C@H]2[C@@H](O)CC[C@H]3[C@H]1C5`, the Potency entry was “inactive”.

Turning to `O=C(Cc1ccccc1)OCCc1ccccc1`, the Potency result is “inactive”.

The next test addresses Cytochrome P450 2D6 (Homo sapiens) (UniProt P10635). The test can be described thus: Cytochrome P450 Family 2 Subfamily D Member 6 (CYP2D6) small molecule antagonists: luciferase reporter qHTS assay (AID 1671196). Also: nearly all actives have a fitted effect of over 50% in size. Also: potency is read from the fitted curve at half-maximal effect. The settings on record: P450-Glo CYP2D6 enzyme assay, luciferin luminescence, 1 h; series mostly up to 115 µM. The gist of the method:
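Quantitative HTS of Tox21 chemicals against CYP2D6 using a luminescent proluciferin substrate. After NADPH addition, 1 h room-temperature reaction; luminescence recorded 20 min post detection reagent.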
A general note: A reporter such as luciferase makes a cellular process visible.
`Cc1ccccc1`: the Potency entry is “inactive”.

`O=C(Cc1ccccc1)c1ccccc1`: the Potency was 22.4 µM (active).

On to `CCCCNC(=O)OCC#CI`, for which the Potency is 31.6 µM (active) and 35.6 µM (active).

As to `C[N+](C)(C)CCOC(=O)C(O)(c1ccccc1)c1ccccc1`, the Potency was 15.5 µM (active).

Consider `OCC1CO1` (configuration not stated), for which the Potency entry was “inactive”.

In the case of `C#CC(O)(C=CCl)CC` (configuration not stated), the Potency result was “inactive”.

On to `C1CS1`, for which the Potency entry is “inactive”.

For `Nc1ccc2c(c1)Cc1ccccc1-2`, the Potency is 62.9 µM (active).

Turning to `CCCC[N+](CCCC)(CCCC)CCCC`, the Potency is 0.0089 µM (active).

Consider `Nc1cccc2ccccc12`, for which the Potency was 31.9 µM (active) and 31.7 µM (active).

As to `Cc1ccc2c(C)cccc2c1`, the Potency entry is “inactive”.

For the compound `CC(C)[C@@H](C(=O)O[C@@H](C#N)c1cccc(Oc2ccccc2)c1)c1ccc(Cl)cc1`, the Potency was 32.2 µM (active) and inactive.

Take `CCOP(=O)(O)C(N)=O`: the Potency entry was “inactive”.

Regarding `CCCSP(=S)(OCC)Oc1ccc(SC)cc1` (configuration not stated), the Potency was 25.2 µM (active).

For the compound `Clc1ccccc1`, the Potency result was “inactive”.

For the compound `CCC1(C2=NCCN2)Cc2ccccc2O1` (configuration not stated), the Potency is 15.5 µM (active).

Regarding `O=P(OCC(Br)CBr)(OCC(Br)CBr)OCC(Br)CBr` (configuration not stated), the Potency is 20.3 µM (active) and 26.8 µM (active).

As to `OC[P+](CO)(CO)CO`, the Potency result is “inactive”.

As for `CC1(C)CC(=O)CC(C)(C)N1[O]`, the Potency result is “inactive”.

As to `COC1=CC(=O)O[C@@H](/C=C/c2ccc3c(c2)OCO3)C1`, the Potency is 34.1 µM (active).

Consider `CCc1cnc(C2=NC(C)(C(C)C)C(=O)N2)c(C(=O)O)c1` (configuration not stated), for which the Potency result is “inactive”.

Regarding `CC(C)(C)CC(C)(C)c1ccc(O)cc1`, the Potency was 39.9 µM (active) and inactive.

Regarding `CCCCC(CC)COC(=O)c1c(Br)c(Br)c(Br)c(Br)c1C(=O)OCC(CC)CCCC` (configuration not stated), the Potency entry was “inactive”.

Turning to `C[C@]12CC[C@H]3[C@@H](CCC4=CC(=O)CC[C@@H]43)[C@@H]1CC[C@@H]2OC(=O)CCc1ccccc1`, the Potency entry is “inactive”.

For the compound `C=C(C)C(=O)OCCCCOC(=O)C(=C)C`, the Potency entry was “inactive”.

Regarding `Nc1c(Br)cc(Br)c2c1C(=O)c1ccccc1C2=O`, the activity change, negative = inhibition was 0.314% [at 23.6 µM] (inactive).

For the compound `CCCCCBr`, the Potency entry is “inactive”.

With `O=C(O)C(F)(F)C(F)(F)C(F)(F)C(F)(F)C(F)(F)C(F)(F)C(F)(F)C(F)(F)F`, the Potency entry is “inactive”.

Regarding `O=C(O)COc1cc(Cl)c(Cl)cc1Cl`, the Potency entry is “inactive”.

As to `O=S(=O)(c1ccccc1)c1ccccc1`, the Potency result was “inactive”.

Regarding `O=C(O)c1ccc(=O)[nH]c1`, the Potency result was “inactive”.

Turning to `CCOP(=S)(OCC)SCSc1cc(Cl)ccc1Cl`, the Potency result is “inactive”.

`CCCCC(CC)CO[N+](=O)[O-]` (configuration not stated): the Potency entry was “inactive”.

Regarding `COc1cc(C[C@@H](C)N)c(OC)cc1Br`, the Potency is 11.6 µM (active).

On to `O=C1NC(=O)C(=O)C(=O)N1`, for which the Potency entry was “inactive”.

For the compound `CC(C)C1(C)N=C(c2ncccc2C(=O)O)NC1=O` (configuration not stated), the Potency result was “inactive”.

For the compound `O=CC=O`, the Potency result is “inactive”.

In the case of `CN1CC[C@]23c4c5ccc(O)c4O[C@H]2[C@@H](O)CC[C@H]3[C@H]1C5`, the Potency is 44 µM (active).

With `O=C(Cc1ccccc1)OCCc1ccccc1`, the Potency entry was “inactive”.

The values above are taken from PubChem BioAssay (Tox21).
